Test system: Bacillus 1 (Bacillus foraminis)
Assay: relative growth (AUC of 72 h growth curve relative to DMSO control, dAUC) (ratio); higher = more growth (less inhibition), active = hit call of the paper
Settings: 20 µM;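 active = growth AUC significantly below the DMSO wells by Dunnett test; inactive = the rest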
Description: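 Environmental bacterial isolates (Iceland stream sediment and Silwood Park soil) and whole stream-sediment communities were grown in LB from a 1:100 dilution with each pesticide at 20 µM (1% DMSO). A600 was read hourly for 72 h and the area under a spline-fitted growth curve (AUC) was computed. dAUC is the mean AUC of 3 biological replicates divided by the mean AUC of the DMSO controls. Significance was tested by Dunnett's test against the DMSO control.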

| SMILES | relative growth |
| --- | --- |
| CC1(C)[C@H](/C=C(\Cl)C(F)(F)F)[C@@H]1C(=O)OC(C#N)c1cccc(Oc2ccccc2)c1 (some centres not stated) | 1.05 (inactive) |
| CC(Oc1ccc(Oc2ncc(C(F)(F)F)cc2Cl)cc1)C(=O)O (configuration not stated) | 1 (inactive) |
| C[C@@H]1[C@@H](c2ccc(Cl)cc2)SC(=O)N1C(=O)NC1CCCCC1 | 1.06 (inactive) |
| CC(COc1ccc(Oc2ccccc2)cc1)Oc1ccccn1 (configuration not stated) | 1.07 (inactive) |
| Oc1ccccc1-c1ccccc1 | 0.868 (inactive) |
| CCCN(CCC)C(=O)SCc1ccccc1 | 0.998 (inactive) |
| OC(Cc1ccccc1Cl)(Cn1nc[nH]c1=S)C1(Cl)CC1 (configuration not stated) | 0.988 (inactive) |
| CCCCc1c(C)nc(NCC)nc1OS(=O)(=O)N(C)C | 0.907 (inactive) |
| COCC(C)N(C(=O)CCl)c1c(C)csc1C (configuration not stated) | 0.948 (inactive) |
| CCCC1COC(Cn2cncn2)(c2ccc(Cl)cc2Cl)O1 (configuration not stated) | 0.942 (inactive) |
| CCC(CC)Nc1c([N+](=O)[O-])cc(C)c(C)c1[N+](=O)[O-] | 0.931 (inactive) |
| CCCSP(=O)(OCC)Oc1ccc(Br)cc1Cl (configuration not stated) | 1.07 (inactive) |
| N#C/N=C1\SCCN1Cc1ccc(Cl)nc1 | 1.08 (inactive) |
| COC(=O)N(C(=O)N1CO[C@@]2(C(=O)OC)Cc3cc(Cl)ccc3C2=N1)c1ccc(OC(F)(F)F)cc1 | 1 (inactive) |
| O=C1C2CC=CCC2C(=O)N1SC(Cl)(Cl)Cl (configuration not stated) | 0.939 (inactive) |
| N#Cc1nn(-c2c(Cl)cc(C(F)(F)F)cc2Cl)c(N)c1[S+]([O-])C(F)(F)F (configuration not stated) | 1.01 (inactive) |
| C[N+](C)(C)CCCl | 0.969 (inactive) |
| CC1COC(Cn2cncn2)(c2ccc(Oc3ccc(Cl)cc3)cc2Cl)O1 (configuration not stated) | 1.11 (inactive) |
| CNC(=O)CSP(=S)(OC)OC | 0.911 (inactive) |
| O=[N+]([O-])/N=C1\NCCN1Cc1ccc(Cl)nc1 | 1.06 (inactive) |
| CCOCN(C(=O)CCl)c1c(C)cccc1CC | 1 (inactive) |
| Nc1c([N+](=O)[O-])ccc(Oc2ccccc2)c1Cl | 1.02 (inactive) |
| Clc1ccc(C(c2ccc(Cl)cc2)C(Cl)(Cl)Cl)cc1 | 1.06 (inactive) |
| CCCC(Cn1cncn1)c1ccc(Cl)cc1Cl (configuration not stated) | 1.1 (inactive) |
| CN/C(=N\[N+](=O)[O-])NCc1cnc(Cl)s1 | 1.03 (inactive) |
| CC(C)NC(=O)N1CC(=O)N(c2cc(Cl)cc(Cl)c2)C1=O | 0.928 (inactive) |
| COP(=O)(NC(C)=O)SC (configuration not stated) | 1.02 (inactive) |
